For some of these results: Entries with a potency or affinity are not part of this list.

What all share (parameters): scale not given: direction of the effect not stated beside the values
The target in assay [1] is Protein translocase subunit SecA (Escherichia coli (strain K12)) (UniProt P10408). As to the kind of experiment: Assay to Identify E. coli SecA ATPase Inhibitors. The settings on record: 30 µM. It counts as functional.
Assay [2] deals with T1, Ubiquitin-activating enzyme e1, putative (Leishmania donovani (strain BPK282A1)) (UniProt E9BSI1).
T1 sequence (whole entry): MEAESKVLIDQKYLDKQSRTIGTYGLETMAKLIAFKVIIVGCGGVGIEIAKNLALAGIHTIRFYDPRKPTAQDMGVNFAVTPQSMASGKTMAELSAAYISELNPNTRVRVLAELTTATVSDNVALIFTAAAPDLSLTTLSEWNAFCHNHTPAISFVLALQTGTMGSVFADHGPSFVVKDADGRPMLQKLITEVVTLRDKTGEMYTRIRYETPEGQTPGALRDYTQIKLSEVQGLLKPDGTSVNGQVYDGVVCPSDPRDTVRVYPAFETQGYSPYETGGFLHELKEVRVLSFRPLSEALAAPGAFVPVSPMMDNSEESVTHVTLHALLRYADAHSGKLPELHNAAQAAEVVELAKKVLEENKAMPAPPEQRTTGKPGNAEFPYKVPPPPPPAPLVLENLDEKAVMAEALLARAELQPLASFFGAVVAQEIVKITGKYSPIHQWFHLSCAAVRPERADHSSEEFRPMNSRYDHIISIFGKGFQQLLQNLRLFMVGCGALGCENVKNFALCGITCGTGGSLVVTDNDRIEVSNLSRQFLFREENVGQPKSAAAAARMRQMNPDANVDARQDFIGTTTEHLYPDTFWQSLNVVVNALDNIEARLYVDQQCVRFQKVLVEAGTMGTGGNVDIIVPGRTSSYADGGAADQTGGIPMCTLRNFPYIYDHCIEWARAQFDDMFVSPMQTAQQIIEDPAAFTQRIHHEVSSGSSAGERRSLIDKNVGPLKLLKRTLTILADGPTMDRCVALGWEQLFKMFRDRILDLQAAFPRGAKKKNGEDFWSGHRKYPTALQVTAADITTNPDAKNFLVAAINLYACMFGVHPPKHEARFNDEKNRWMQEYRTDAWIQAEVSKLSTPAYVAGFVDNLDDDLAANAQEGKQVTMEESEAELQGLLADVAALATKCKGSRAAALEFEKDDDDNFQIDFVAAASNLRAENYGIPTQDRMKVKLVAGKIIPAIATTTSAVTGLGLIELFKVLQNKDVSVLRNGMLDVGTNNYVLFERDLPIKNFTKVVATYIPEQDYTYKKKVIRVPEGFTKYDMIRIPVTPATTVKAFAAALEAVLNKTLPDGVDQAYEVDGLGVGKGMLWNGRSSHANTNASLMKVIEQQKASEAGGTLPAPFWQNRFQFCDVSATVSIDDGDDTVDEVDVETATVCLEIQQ
As to the kind of experiment: Leishmania donovani Ubiquitin Activating Enzyme (LdE1). It counts as functional. The note with it: 30 µM.

In assay [3] the target is AMP-activated protein kinase, AMPK (Homo sapiens) (UniProt P54646+O43741+P54619+Q9UGJ0+Q9Y478+Q13131+Q9UGI9). Kind of assay: AMP-dependent Kinase enzyme assay. An in vitro enzyme assay that detects ADP turnover that is directly proportional to AMPK activity. This uses naive AMPK that is activated during the assay with MK-8722. The format is functional. The settings on record: 30 µM.

The target of assay [4] is Sialic acid-binding Ig-like lectin 9 (Homo sapiens) (UniProt Q9Y336). As to the kind of experiment: Hs-Siglec9 ALPHAscreen SOP 20170721. The settings on record: 10 µM. (In general: In Alpha technology, singlet oxygen from a donor bead excites a nearby acceptor bead.)
The next assay has as its system Trypanosoma cruzi. Kind of assay: Trypanosoma cruzi phosphomannomutase and mannose-1-phosphate guanylyltransferase assay. The format is functional. The note with it: 10 µM.
The target of assay [5] is T2, Arginase-2, mitochondrial (Homo sapiens) (UniProt P78540).
T2 sequence (whole entry): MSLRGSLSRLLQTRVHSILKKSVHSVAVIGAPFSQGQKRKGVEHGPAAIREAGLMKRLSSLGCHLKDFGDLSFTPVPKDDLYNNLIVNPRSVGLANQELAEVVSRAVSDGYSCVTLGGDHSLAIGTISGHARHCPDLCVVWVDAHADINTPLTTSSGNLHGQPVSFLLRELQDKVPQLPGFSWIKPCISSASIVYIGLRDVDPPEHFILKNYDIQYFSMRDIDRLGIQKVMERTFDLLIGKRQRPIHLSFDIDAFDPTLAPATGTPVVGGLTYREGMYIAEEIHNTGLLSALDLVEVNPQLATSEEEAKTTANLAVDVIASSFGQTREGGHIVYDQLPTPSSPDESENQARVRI
As to the kind of experiment: in vitro enzyme assay to detect the production of urea directly proportional to the activity of Arginase II. Also: in the data most compounds retested in dose-response had high values. The settings on record: 33.3 µM. The format is functional.

Assay [6] addresses T3, Proteasome subunit beta (Trypanosoma cruzi) (UniProt O96673).
T3 sequence (whole entry): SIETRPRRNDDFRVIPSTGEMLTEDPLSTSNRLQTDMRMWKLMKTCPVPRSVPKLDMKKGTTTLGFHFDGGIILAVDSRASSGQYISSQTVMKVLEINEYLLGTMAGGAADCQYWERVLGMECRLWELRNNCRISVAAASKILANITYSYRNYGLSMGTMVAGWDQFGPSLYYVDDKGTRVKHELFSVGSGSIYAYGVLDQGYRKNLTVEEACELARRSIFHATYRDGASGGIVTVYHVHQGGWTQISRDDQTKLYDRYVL
As to the kind of experiment: Trypanosoma cruzi proteasome chymotrypsin-like activity (TcProtChymo) assay. Also: in the data most compounds retested in dose-response had high values. The note with it: 9.37 µM. The format is functional.

For the next assay, the species on record is Homo sapiens. Kind of assay: To identify inhibition of the IFN signalling (Jak-Stat) pathway via expression of an eGFP reporter gene under the control of an IFN-stimulated response element (ISRE) containing MxA promoter. The settings on record: 30 µM. The format is functional. In general terms: Reporter assays use an easily measured gene product as a stand-in for the process of interest.

Assay [7] deals with T4, Tyrosyl-tRNA synthetase, putative (Trypanosoma cruzi (strain CL Brener)) (UniProt Q4DSP6).
T4 sequence (whole entry): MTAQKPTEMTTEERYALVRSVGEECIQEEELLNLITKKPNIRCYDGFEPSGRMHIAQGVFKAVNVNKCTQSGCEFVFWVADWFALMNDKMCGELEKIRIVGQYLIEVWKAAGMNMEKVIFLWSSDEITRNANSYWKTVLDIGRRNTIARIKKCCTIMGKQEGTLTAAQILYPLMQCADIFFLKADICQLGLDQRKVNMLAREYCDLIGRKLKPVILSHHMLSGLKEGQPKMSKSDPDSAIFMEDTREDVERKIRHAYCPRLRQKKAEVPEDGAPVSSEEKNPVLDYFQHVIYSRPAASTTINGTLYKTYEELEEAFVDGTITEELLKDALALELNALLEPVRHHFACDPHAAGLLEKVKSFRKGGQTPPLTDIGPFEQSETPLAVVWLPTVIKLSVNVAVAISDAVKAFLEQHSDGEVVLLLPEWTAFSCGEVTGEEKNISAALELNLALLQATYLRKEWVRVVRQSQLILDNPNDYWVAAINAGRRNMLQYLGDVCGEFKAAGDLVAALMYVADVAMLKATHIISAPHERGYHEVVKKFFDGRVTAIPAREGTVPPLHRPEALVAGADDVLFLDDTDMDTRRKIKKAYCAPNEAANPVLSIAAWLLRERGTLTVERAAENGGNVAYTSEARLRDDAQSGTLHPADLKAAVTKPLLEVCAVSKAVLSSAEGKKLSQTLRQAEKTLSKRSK
As to the kind of experiment: Trypanosoma cruzi tyrosyl tRNA synthetase (TcYRS) _High Tyrosine SOP. Also: in the data most compounds retested in dose-response had high values. The settings on record: 30 µM. It counts as functional.

Assay [8] deals with T4, Tyrosyl-tRNA synthetase, putative (Trypanosoma cruzi (strain CL Brener)). As to the kind of experiment: Trypanosoma cruzi tyrosyl tRNA synthetase (TcYRS) SOP. The settings on record: 30 µM. The format is functional.
In assay [9] the target is Chromo domain-containing protein 1 (Saccharomyces cerevisiae (strain ATCC 204508 / S288c) (Baker's yeast)) (UniProt P32657). As to the kind of experiment: ScCHD-1 Enzyme Inhibition Assay. Also: in the data most compounds retested in dose-response had high values. The format is functional. The settings on record: 30 µM.
Sequence of Chromo domain-containing protein 1 (Saccharomyces cerevisiae (strain ATCC 204508 / S288c) (Baker's yeast)) (P32657 whole entry, the tested form may be a part): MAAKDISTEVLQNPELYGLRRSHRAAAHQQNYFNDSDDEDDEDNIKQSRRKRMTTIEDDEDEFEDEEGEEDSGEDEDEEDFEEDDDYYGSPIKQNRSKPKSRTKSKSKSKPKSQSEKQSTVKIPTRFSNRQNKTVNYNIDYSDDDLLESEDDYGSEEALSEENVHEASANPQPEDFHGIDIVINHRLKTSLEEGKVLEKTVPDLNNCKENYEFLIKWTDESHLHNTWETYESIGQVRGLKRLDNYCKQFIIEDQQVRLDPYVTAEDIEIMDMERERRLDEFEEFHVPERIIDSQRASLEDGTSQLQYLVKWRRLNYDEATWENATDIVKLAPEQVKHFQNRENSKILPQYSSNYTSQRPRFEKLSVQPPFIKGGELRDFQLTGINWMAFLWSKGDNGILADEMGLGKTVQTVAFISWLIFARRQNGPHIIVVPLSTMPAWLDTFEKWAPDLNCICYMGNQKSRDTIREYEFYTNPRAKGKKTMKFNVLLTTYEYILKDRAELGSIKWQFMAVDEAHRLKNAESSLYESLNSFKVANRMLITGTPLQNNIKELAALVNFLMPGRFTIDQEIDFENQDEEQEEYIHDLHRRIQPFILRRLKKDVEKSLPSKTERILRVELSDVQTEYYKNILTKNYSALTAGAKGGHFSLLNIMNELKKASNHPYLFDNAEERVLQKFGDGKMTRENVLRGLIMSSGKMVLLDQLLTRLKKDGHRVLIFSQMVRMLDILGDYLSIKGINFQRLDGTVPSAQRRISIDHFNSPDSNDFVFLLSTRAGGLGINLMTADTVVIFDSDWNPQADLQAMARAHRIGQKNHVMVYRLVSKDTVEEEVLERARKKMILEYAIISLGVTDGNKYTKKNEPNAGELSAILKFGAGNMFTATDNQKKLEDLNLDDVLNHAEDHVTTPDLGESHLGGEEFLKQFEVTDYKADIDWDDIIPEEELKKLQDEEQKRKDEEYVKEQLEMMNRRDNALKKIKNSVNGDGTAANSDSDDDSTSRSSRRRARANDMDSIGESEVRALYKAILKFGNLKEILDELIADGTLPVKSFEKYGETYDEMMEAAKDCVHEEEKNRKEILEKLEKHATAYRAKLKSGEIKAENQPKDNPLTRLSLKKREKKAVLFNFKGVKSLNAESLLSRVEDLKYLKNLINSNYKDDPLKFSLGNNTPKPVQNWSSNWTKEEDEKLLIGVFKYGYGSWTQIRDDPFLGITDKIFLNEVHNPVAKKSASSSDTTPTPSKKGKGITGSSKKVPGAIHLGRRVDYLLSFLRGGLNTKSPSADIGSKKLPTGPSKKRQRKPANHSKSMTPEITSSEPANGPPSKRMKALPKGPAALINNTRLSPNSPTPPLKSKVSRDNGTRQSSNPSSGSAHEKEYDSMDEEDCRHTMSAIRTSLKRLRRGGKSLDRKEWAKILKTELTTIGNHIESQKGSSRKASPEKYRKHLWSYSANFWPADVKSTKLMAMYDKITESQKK

Sequence of Sialic acid-binding Ig-like lectin 9 (Homo sapiens) (Q9Y336 whole entry): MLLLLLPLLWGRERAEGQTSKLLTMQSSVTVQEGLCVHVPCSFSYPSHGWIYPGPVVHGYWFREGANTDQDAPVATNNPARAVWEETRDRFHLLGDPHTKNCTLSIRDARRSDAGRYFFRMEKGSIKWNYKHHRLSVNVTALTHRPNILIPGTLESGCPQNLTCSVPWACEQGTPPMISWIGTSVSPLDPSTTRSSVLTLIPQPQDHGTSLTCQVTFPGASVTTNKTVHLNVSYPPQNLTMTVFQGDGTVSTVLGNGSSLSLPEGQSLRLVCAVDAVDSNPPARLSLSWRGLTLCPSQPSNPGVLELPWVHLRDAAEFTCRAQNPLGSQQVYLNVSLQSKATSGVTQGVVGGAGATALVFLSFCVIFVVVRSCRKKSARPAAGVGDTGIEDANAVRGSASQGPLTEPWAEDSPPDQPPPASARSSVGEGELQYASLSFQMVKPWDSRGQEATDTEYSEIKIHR
Sequence of Protein translocase subunit SecA (Escherichia coli (strain K12)) (P10408 whole entry): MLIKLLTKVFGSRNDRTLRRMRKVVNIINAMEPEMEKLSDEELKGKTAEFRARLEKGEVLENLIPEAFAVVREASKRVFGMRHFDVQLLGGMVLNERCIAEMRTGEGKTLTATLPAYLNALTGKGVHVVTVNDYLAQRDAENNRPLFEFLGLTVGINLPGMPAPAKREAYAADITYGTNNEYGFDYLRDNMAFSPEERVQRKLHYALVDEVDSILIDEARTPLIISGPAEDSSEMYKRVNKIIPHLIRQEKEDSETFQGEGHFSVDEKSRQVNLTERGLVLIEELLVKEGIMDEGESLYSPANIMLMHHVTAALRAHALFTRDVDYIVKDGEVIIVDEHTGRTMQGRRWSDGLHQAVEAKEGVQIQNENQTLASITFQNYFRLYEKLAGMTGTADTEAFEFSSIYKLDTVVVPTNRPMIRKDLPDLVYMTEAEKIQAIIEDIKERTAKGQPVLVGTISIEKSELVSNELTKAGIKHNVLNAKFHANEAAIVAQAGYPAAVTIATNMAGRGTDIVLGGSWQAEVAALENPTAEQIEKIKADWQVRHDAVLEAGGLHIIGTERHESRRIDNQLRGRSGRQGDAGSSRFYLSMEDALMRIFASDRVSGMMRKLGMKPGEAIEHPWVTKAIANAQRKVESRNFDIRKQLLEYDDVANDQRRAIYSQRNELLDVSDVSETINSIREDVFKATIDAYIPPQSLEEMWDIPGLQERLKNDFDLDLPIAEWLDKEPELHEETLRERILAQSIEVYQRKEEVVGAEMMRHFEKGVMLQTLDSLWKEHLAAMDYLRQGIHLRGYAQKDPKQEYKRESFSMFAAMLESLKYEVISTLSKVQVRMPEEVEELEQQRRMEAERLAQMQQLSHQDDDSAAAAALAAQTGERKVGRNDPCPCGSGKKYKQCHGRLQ

Regarding `COCC1CN(C(=O)c2ccnnc2)Cc2c1cnn2C` (stereo unspecified), the Percent Effect in [1] is -3.58%; in assay [2], -5.33%; in assay [3], 7.75%; in assay [4], -1.95%; in the assay with Trypanosoma cruzi, 4.33%; in assay [5], -3.5%. The Percent Effect is 9.6% in [6]; 9.47% in the assay listed under Homo sapiens; 4.25% in assay [7]; 1.28% in assay [8]; -4.09% in [9].

Consider `COc1ccc(CN2CCCC3(CCN(c4ccsc4)C3=O)C2)cc1` (stereo unspecified), for which the Percent Effect is -1.81% in assay [1]; 0% in assay [2]; 5.65% in [3]; 2.16% in assay [4]; -5.32% in the assay on Trypanosoma cruzi; 3.96% in assay [5]. Besides, the Percent Effect in assay [6] was 6.78%; in the assay listed under Homo sapiens, 21.2%; in assay [7] it was 2.13%; in assay [8], 3.85%; in [9], -0.303%.

For `CCC(C)(NCC(=O)N(c1ccccc1)C(C)C)c1nc(C)cs1` (stereo unspecified), the Percent Effect in assay [1] is 1.71%; in assay [2], 8.11%; in assay [3], -12.9%; in assay [4], 3.16%; with Trypanosoma cruzi it was 1.27%; in assay [5] it was 7.2%. Also, the Percent Effect was 7.3% in assay [6]; -1.37% in the assay listed under Homo sapiens; 4.3% in assay [7]; 13.6% in assay [8]; -8.52% in assay [9].

`CC(=O)N1CCC(C(=O)NCCN2CCC(C)CC2)CC1`: the Percent Effect in [1] is -1.98%; in assay [2] it was 9.72%; in [3], 11.4%; in assay [4], -1.43%; in the assay with Trypanosoma cruzi it was -3.6%; in assay [5] it was 4.86%. The Percent Effect is 18.1% in assay [6]; -2.5% in the assay filed under Homo sapiens; 4.21% in assay [7]; 5.13% in assay [8]; -3.45% in assay [9].

With `COc1cccc(S(=O)(=O)NC2CNC(=O)C2)c1` (stereo unspecified), the Percent Effect was -6% in [1]; 2.74% in [2]; 3.51% in [3]; 9.97% in assay [4]; 6.66% in the assay on Trypanosoma cruzi; -1.36% in assay [5]. In addition, the Percent Effect in assay [6] was 2.31%; in the assay listed under Homo sapiens, -0.016%; in [7] it was 4.3%; in assay [8] it was 12.5%; in assay [9], -5.21%.

For the compound `CC1CCCN(CCNC(=O)c2ccn(-c3ccccc3)n2)C1` (stereo unspecified), the Percent Effect in assay [1] is -0.427%; in [2], 18.2%; in assay [3], 2.11%; in assay [4], -6.84%; in the assay on Trypanosoma cruzi, -8.05%; in assay [5] it was 4.63%. Besides, the Percent Effect in [6] is 5.07%; in the assay filed under Homo sapiens, 16.5%; in assay [7] it was 8.74%; in assay [8], 12.2%; in assay [9], -8.6%.

For `O=C(c1cnccn1)N1CCN(Cc2ccncc2)c2ncccc2C1`, the Percent Effect in assay [1] is -1.27%; in assay [2], 0%; in [3], 2.52%; in assay [4], 4.53%; with Trypanosoma cruzi, -1.54%; in assay [5], -20.2%. Besides, the Percent Effect in assay [6] was 2.73%; in the assay listed under Homo sapiens, -10.5%; in assay [7], 2.08%; in assay [8] it was 2.5%; in assay [9] it was -3.2%.

On to `CN(Cc1cnn(C)c1)C(=O)NC1CCS(=O)(=O)C1` (stereo unspecified), for which the Percent Effect was 0.0061% in assay [1]; 4.17% in assay [2]; -12.4% in [3]; -0.91% in [4]; 5.15% with Trypanosoma cruzi; -0.442% in assay [5]. The Percent Effect in [6] was 20.5%; in the assay listed under Homo sapiens it was 6.03%; in assay [7] it was 4.21%; in [8], 7.69%; in [9] it was -2.71%.

As for `CCOCC1CN(Cc2cccc(C#N)c2)Cc2nccn2C1` (stereo unspecified), the Percent Effect in assay [1] was -3.99%; in [2], -5.48%; in [3], 2.91%; in assay [4], 1.44%; with Trypanosoma cruzi, -2.38%; in assay [5], -2%. Further, the Percent Effect in assay [6] was 12.4%; in the assay filed under Homo sapiens it was -1.58%; in assay [7], 4.17%; in [8], 3.7%; in assay [9] it was -1.98%.

Regarding `CN(Cc1ccc(F)cc1)C(=O)Cn1nc(-c2ccc(F)cc2)oc1=O`, the Percent Effect in [1] is -0.937%; in [2], 2.63%; in assay [3], 0.873%; in assay [4] it was -13.2%; in the assay on Trypanosoma cruzi, -7.3%; in assay [5], 11.8%. The Percent Effect was 15.4% in assay [6]; 14.9% in the assay filed under Homo sapiens; -7.45% in assay [7]; -2.6% in assay [8]; -7.96% in assay [9].

On to `O=C(C1CCOC1)N1C[C@H]2CN(Cc3nccs3)C[C@H]2C1` (stereo partly specified), for which the Percent Effect is -7.06% in assay [1]; 5.41% in assay [2]; 2.27% in assay [3]; -7.15% in assay [4]; -3.81% in the assay with Trypanosoma cruzi; -6.69% in assay [5]. Moreover, the Percent Effect in assay [6] was 15.7%; in the assay listed under Homo sapiens, -4.44%; in assay [7], 0%; in [8], 2.56%; in [9] it was -2.08%.

The record behind these values is ChEMBL document CHEMBL3988442, “University of Dundee, Small-Polar-MMV Screening Library” (2021).
